Source: PubChem BioAssay AID1452 (National Center for Advancing Translational Sciences (NCATS), 2008)
In all, about 150,000 compounds went through this assay and about 190 (0.13%) were called active. Another 2% or so got no clear call; they are omitted. The call rests on the fitted dose curve; in most records, active means well fitted inhibition curve with a large enough effect; inconclusive means small, poorly fitted or top-dose-only effect; inactive means flat fitted curve, though single readings scatter. The full list was thinned out, with actives kept by preference.

target: Polyunsaturated fatty acid lipoxygenase ALOX12 (Homo sapiens) (UniProt P18054); assay: qHTS Assay for Inhibitors of 12-hLO (12-human lipoxygenase); settings: purified 12-hLO, xylenol orange hydroperoxide absorbance; series mostly up to 57.1 µM; activity change, negative = inhibition: at the top concentration; further: nearly all actives have a fitted effect of over 55% in size
Sequence (P18054 whole entry, looked up): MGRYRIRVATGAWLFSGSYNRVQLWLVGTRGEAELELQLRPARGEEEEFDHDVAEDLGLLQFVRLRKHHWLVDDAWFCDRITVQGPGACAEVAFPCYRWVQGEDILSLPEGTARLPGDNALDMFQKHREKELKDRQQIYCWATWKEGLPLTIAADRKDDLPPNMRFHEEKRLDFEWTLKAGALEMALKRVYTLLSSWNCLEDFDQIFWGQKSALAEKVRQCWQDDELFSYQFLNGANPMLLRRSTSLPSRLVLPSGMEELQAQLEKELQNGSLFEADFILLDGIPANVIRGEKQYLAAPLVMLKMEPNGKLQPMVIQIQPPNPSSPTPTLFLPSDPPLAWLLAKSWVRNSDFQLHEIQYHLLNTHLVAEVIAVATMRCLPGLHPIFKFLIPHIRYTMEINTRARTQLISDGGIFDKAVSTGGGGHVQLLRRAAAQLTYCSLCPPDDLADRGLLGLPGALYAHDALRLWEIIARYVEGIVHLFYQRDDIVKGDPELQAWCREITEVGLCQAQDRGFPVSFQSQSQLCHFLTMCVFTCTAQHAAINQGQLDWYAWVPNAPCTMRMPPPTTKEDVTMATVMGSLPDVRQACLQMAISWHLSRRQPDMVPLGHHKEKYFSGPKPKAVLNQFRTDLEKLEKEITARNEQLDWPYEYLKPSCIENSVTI
Text: Assay Provider: Holman, T.R., University of California, Santa Cruz Screening Center PI: Austin, C.P. Screening Center: NIH Chemical Genomics Center [NCGC] Human lipoxygenase 12hLO is a member of the closely related lipoxygenase family of enzymes which catalyze the site-specific oxidation of arachidonic acid to various hormone precursor molecules and as such is a candidate for drug development in a variety of disease areas, such as cancer and inflammation. Inhibition of 12hLO activity was screened by utilizing arachidonic acid as a substrate. The extent of hydroperoxide product formation was measured by a secondary chromogenic reaction in which xylenol orange (XO, Sigma-Aldrich, cat. number 39,818-7) reacts with the ferric ions produced from the reaction between the hydroperoxide and ferrous ions. The Fe(III)-XO complex is characterized with red-shifted absorbance at 560 nm. A purified preparation of human 12hLO was supplied by Professor Ted Holman, University of California, Santa Cruz.
Assay Protocol: Buffer: 25 mM Hepes pH 7.0, 0.01% Triton X-100. Reagents/Controls: Buffer in columns 3 and 4 as negative control (no enzyme). Substrate solution: 40 uM arachidonic acid (Sigma-Aldrich, St. Louis, MO) final concentration dispensed throughout the plate. Enzyme: 150 nM 12hLO final concentration in columns 1, 2, 5-48. Column 1 is neutral (100% activity). Column 2 contained pin-transferred titration of NDGA (nordihidroguaiaretic acid, Sigma-Aldrich, N 5023, top concentration 20 mM in DMSO, then 1:3 dilution in duplicate). (Dilution factor: 23 nL into 4 uL.) Chromogenic detection reagent (divalent iron/xylenol orange, Fe-XO): 200 uM xylenol orange plus 300 uM ferrous ammonium sulfate prepared freshly in 50 mM sulfuric acid. Assay Steps: Three uL of enzyme were dispensed to 1536-well Greiner black clear bottom plates. Compounds and controls (23 nL) were transferred via Kalypsys PinTool. The plates were incubated for 15 min at room temperature, and then 1 uL of substrate solution was added to start the reaction. After room temperature incubation for 30 minutes, 4 uL of Fe-XO solution was added to each well and the plates were incubated for 30 min. The absorbance at 405 and 573 nm were measured using ViewLux (Perkin-Elmer) High-throughput CCD imager and absorbance protocol settings. The 573-to-405 absorbance ratio was used to compute reaction progress.
On the % scale 0 is the no-effect control and ±100 the full control effect; potency means the concentration at half of the fitted maximal effect.

Activity change, negative = inhibition, inactive:
Cc1cc2oc(=O)cc(-c3ccccc3)c2c(C)c1/C=C/c1ccc(F)cc1 -3.71% [at 0.00818 µM], COC(=O)c1c(NC(=O)COC(=O)[C@@H](NS(=O)(=O)c2ccccc2)C(C)C)sc2c1CCC2 -1.84%, c1ccc(C2=Nc3cccc4cccc(c34)N2)cc1 0.53%, COc1ccc(Cl)cc1C(=O)NCC#N 0.698%, COc1ccc(-c2nc3c(c4c2C[C@H](c2ccccc2)OC4)CN(S(=O)(=O)c2c(C)noc2C)CC3)c(C)c1 1.37% [at 11.4 µM], CC(=O)c1ccc(NC(=S)NC(=O)CC(C)C)cc1 1.05%, CCCCC/C=C\C/C=C\C/C=C\CCCCC(=O)NCC(=O)O 5.86%, COc1ccc(CCNC(=O)COC(=O)C2CCCCC2)cc1 -0.0351%, COc1cc(-c2cc(C(=O)OCC(=O)Nc3ccc4c(c3)OCO4)c3ccccc3n2)cc(OC)c1OC 1.97%, COc1ccc(-c2nnc(SCc3cccnc3)o2)cc1 -1.27%, CC1=C(/C=C/C(C)=C/C=C/C(C)=C/C=C/C=C(C)/C=C/C=C(C)/C=C/C(=O)[C@]2(C)C[C@@H](O)CC2(C)C)C(C)(C)C[C@H](O)C1 -3.45% [at 0.00818 µM], CCCC(=O)Nc1ccc(C(=O)N/N=C/c2ccc[nH]2)cc1 -0.0134%, O=C(NCc1cccs1)c1ccc(Br)o1 8.12%, COc1cc(OC)cc(C(=O)Nc2ccc(S(=O)(=O)Nc3cc(C)on3)cc2)c1 -4.65%, CCCCC/C=C\CC1OC1CCCCCCCC(=O)O (centres undefined) -6.12%, COc1cc(OC)c2c(-c3cccc(-c4cccc(N)c4)c3)cc(=O)oc2c1 -1.39% [at 0.00818 µM], CC(=O)CC(c1ccccc1)C1C(=O)Oc2ccccc2C1=O (centres undefined) -0.392% [at 0.00818 µM], CC1=C(C(=O)Nc2cc(C)ccn2)C(c2cnn(C)c2)C2=C(CC(c3ccccc3)CC2=O)N1 (centres undefined) -1.69%, CN(C)CCCNC(=S)NCc1ccc(Cl)cc1 -4.25%, O=C(Cc1ccccc1)NC(=S)Nc1ccc(N2CCCCC2)cc1 -4.31%, O=C(OC1CCOC1=O)c1cccc(S(=O)(=O)Nc2ccc(F)cc2)c1 (centres undefined) 1.87%, COc1ccc(CCNC(=O)/C(C#N)=C2\N=C(NC(=O)c3cccs3)c3ccccc32)cc1 0.415%, COC(=O)CCCC1=CC2=C(c3ccccc3)C(=O)C(C)(OC(=O)C3CCCC3)C(=O)C2=CN1c1ccc(OC)cc1 (centres undefined) -9.71% [at 11.4 µM], CC(=O)Nc1ccc(S(=O)(=O)NCC(=O)OCc2cc(=O)oc3ccc4ccccc4c23)cc1 1.72%, COc1cc(NC(=O)Nc2ccc(C)cc2)cc([N+](=O)[O-])c1 0.524%, COc1ccc(-c2c(C)cc3oc(=O)cc(-c4ccccc4)c3c2C)cc1OC -1.07% [at 0.00818 µM], CCOC(=O)c1cnc2ccc(F)cc2c1Nc1ccc2c(c1)OCCO2 -1.08%, CCOc1ccc(N2C(=O)/C(=C/c3ccc(C)o3)N(C)C2=S)cc1 -4.46%, O=C(CN1CCN(c2ccc(O)cc2)CC1)NC1CCCc2ccccc21 (centres undefined) -5.85%, NNc1nnc(NN)c2ccccc12 -2.71% [at 0.00818 µM], O=C(CSC1CC(=O)N(CCc2ccccc2)C1=O)Nc1ccc(Cl)cc1 (centres undefined) -7.76%, COCCCNC(=S)NC(=O)c1ccccc1 -6.12%, CCCCCCCC[n+]1cccc(C(=O)N2c3c(nc(N)[nH]c3=O)NC(C)C2C)c1 (centres undefined) -3.59%, CCOC(=O)c1c(NC(=O)C2(C)Cc3ccccc3C(=O)O2)sc2c1CCCC2 (centres undefined) 15.1%, Cc1ccc(C(=O)COC(=O)CCN2C(=O)C3C4CC(C(Br)C4Br)C3C2=O)cc1 (centres undefined) -1.03%, CCCCCCCC/C=C\CCCCCCCC(=O)NCC(=O)O 3.9%, COc1cccc(NC(=S)NCCCN2CCOCC2)c1 -0.748%, CC(C)C(C)(C#N)NC(=O)CSc1nc2scc(-c3ccccc3)c2c(=O)[nH]1 (centres undefined) -0.662%, COc1ccccc1N=Cc1c(O)c2ccccc2oc1=O 0.0273%, COc1ccc([N+](=O)[O-])cc1NC(=O)C(C)OC(=O)C1c2ccccc2Oc2ccccc21 (centres undefined) -0.718%, CC1=C(C/C=C(\C)CCCC(C)CCCC(C)CCCC(C)C)C(=O)c2ccccc2C1=O (centres undefined) -5.67% [at 0.00818 µM], O=C(CNCc1ccc(F)cc1)Nc1ccccc1-c1ccccc1 -0.876%, CC1CCCCN1S(=O)(=O)c1ccc(S(=O)(=O)N(CC(=O)Nc2ccccc2)Cc2cccs2)cc1 (centres undefined) 0.18%, CC(=O)c1c(O)cc2n(c1=O)-c1ccc(Cl)cc1C2(C)C 5.14%, CC1(OC(=O)c2ccc(Cl)nc2)C(=O)Cc2cc(-c3ccsc3)ncc2C1=O (centres undefined) -0.498% [at 11.4 µM], C[C@H]1Cc2c(-c3ccccc3)nc3c(c2CO1)CN(S(=O)(=O)c1ccc(Cl)c2nonc12)CC3 -3.11% [at 11.4 µM], CC(NC(=O)CCC(=O)N1CCN(S(=O)(=O)c2ccc(Cl)cc2)CC1)c1ccccc1 (centres undefined) -1.88%, CCCCC/C=C\C/C=C\CCCCCCCCCC(N)=O 1.17%, CC1(C)O[C@@H]2C[C@@H]3[C@H]4C[C@@H](F)C5=CC(=O)C=C[C@]5(C)[C@@]4(F)[C@@H](O)C[C@]3(C)[C@]2(C(=O)CO)O1 -0.431% [at 0.00818 µM], O=[N+]([O-])c1ccccc1SNc1ccccn1 2.54%, O=C(O)c1ccc(N=NN2CCOCC2)cc1 -1.99%, COC(=O)CC1c2ccccc2C(Cc2ccc(OC)cc2)=C(C)N1C(=O)OC (centres undefined) 2.48% [at 11.4 µM], Cc1ccc(S(=O)(=O)N(Cc2ccc(Cl)cc2)c2ccccc2C(=O)NCc2cccnc2)cc1 1.33%, O=c1cc(CN2CCN(S(=O)(=O)/C=C/c3ccccc3)CC2)c2ccc(O)cc2o1 -3.24%, COC(=O)CCCC1=CC2=CC(=O)C(C)(OC(=O)c3cccs3)C(=O)C2=CN1c1ccc(CO)cc1 (centres undefined) -2.32% [at 11.4 µM], O=C(Cn1nc(CNc2ccc(Cl)cc2)[n+]2c1CCCCC2)c1ccc(Cl)cc1 -14.1%, CCCCC[C@H](O)/C=C/[C@@H]1[C@@H](CC(=O)CCC(=O)O)[C@@H](O)C[C@H]1O 1.55%, COC(=O)C1=C(C(=O)OC)[C@@H]2N(C)c3ccccc3[C@@]23C[C@@H](C(=O)OC)N(S(=O)(=O)c2cccs2)C3=N1 -1.35% [at 11.4 µM], O=C(COC(=O)c1c2c(nc3ccccc13)/C(=C\c1cccs1)CCC2)Nc1ccccc1Cl, COC(=O)N1C(/C=C/C=C/c2ccc(OC)cc2)=Cc2ccccc2C1CC(C)=O (centres undefined) 1.56% [at 11.4 µM], COc1ccc(-c2nnc(SC(C)C#N)o2)cc1 (centres undefined) -9.79%, C=C1C2C[C@H](O)C(C)(C)[C@@]2(O)[C@H](O)C[C@]23C[C@@](C)(O)[C@H](CC[C@H]12)[C@H]3O (some centres undefined) -0.156%, CC(=O)c1c(C)[nH]c(C(=O)COC(=O)c2cccc(S(=O)(=O)N(C)c3ccccc3)c2)c1C -3.3%, Cc1ccc(NC(=S)NC(=O)/C=C/c2ccc(Cl)cc2)cc1 -2.19%, COc1ccc(C(=O)COC(=O)c2ccc3ccccc3n2)cc1 -2.31%, NS(=O)(=O)c1ccc(CNC(=O)c2ccc(Cl)cc2[N+](=O)[O-])cc1 -2.13%, COc1cc(NS(=O)(=O)c2ccc(N=Cc3c(C)[nH]n(-c4ccccc4)c3=O)cc2)nc(OC)n1 -2.19%, COc1ccc(C2CC(=O)Oc3ccc(C(C)(C)C)cc32)cc1 (centres undefined) -4.97% [at 0.00818 µM], COc1cccc(C(=O)Nc2cc3c(cc2Br)OCCCO3)c1 -0.158%, CCCCS(=O)(=O)N1C2=NC(C(=O)OC)=C(C(=O)OC)[C@@H]3N(Cc4ccccc4)c4ccccc4[C@]23C[C@H]1C(=O)OC 2.88% [at 11.4 µM], C=CC1=C2C=C(C3CC3)N(CC(C)C)C=C2C(=O)C(C)(OC(=O)c2ccco2)C1=O (centres undefined) 0.586% [at 11.4 µM], COc1ccc(C(=O)Nc2ccc(S(=O)(=O)NC(C)C)cc2)cc1 4.57%, COC(=O)Cc1ccc(NC(=S)NCc2ccc(Cl)cc2)cc1 -16.8%, O=C(Cn1cnc2ccccc21)N/N=C/c1ccco1 -2.72%, Cc1ccc(-c2cc(C(=O)NCc3cn(C)nc3C)c3cc(Br)ccc3n2)cc1 2.04%, CCOC(=O)C1=C(C)c2ccccc2OC1(C)C(=O)OCC (centres undefined) -0.153% [at 0.00818 µM], CC(C)(C)C1CCC(=NNC(=O)c2ccc(Br)o2)CC1 (centres undefined) 7.26%, CCOC(=O)C1C/C(=C\C(C)=O)c2cccc(C(F)(F)F)c2O1 (centres undefined) -1.22% [at 0.00818 µM], Cn1nccc1CNC(=O)c1ccnn1C 0.98%, CCCCC/C=C\C/C=C\C/C=C\CCCCCCC(N)=O 4.46%, COC(=O)C1=C(C(=O)OC)[C@@H]2Nc3ccccc3[C@@]23C[C@@H](C(=O)OC)N(S(=O)(=O)c2ccc([N+](=O)[O-])cc2)C3=N1 -6.39% [at 11.4 µM], CCCCOc1ccc(C(=O)N/C(=C/C=C/c2ccccc2)C(=O)N2CCOCC2)cc1 -1.06%

Potency, active:
CC(C)Oc1ccc(CCc2n[nH]c(=S)n2Cc2ccccc2)cc1 31.6 µM, COc1cc(NC(=S)NCCSc2ccc(C)cc2)cc(OC)c1 20 µM, COc1ccc(NS(=O)(=O)c2ccc(NC(=S)NC(=O)CC(C)C)cc2)cc1 15.8 µM, COc1cc(NS(=O)(=O)c2ccc(N/C=C(\C=O)c3nc4cc(Cl)ccc4o3)cc2)nc(OC)n1 15.8 µM, COc1ccc(-c2nnc(SC(=O)N3c4ccccc4Sc4ccccc43)o2)cc1 14.1 µM, Cc1ccnc(-n2sc3ccccc3c2=O)n1 12.6 µM, CCOC(=O)C1=C(NC(=S)NC(=O)c2ccccc2)c2ccccc2CC1(C)C 25.1 µM
